AmpC no deterg: inhibitors of E. coli AmpC beta-lactamase without detergent; AID 485341; 0.52% of 330,000 active; AmpC nitrocefin hydrolysis, absorbance 480 nm, 0.0001% Triton; P00811; Potency, µM (highest dose often 57.1 µM), most hits filed as inhibitors; note: nearly all actives have a fitted effect of over 20% in size
Target sequence (P00811 whole entry, looked up): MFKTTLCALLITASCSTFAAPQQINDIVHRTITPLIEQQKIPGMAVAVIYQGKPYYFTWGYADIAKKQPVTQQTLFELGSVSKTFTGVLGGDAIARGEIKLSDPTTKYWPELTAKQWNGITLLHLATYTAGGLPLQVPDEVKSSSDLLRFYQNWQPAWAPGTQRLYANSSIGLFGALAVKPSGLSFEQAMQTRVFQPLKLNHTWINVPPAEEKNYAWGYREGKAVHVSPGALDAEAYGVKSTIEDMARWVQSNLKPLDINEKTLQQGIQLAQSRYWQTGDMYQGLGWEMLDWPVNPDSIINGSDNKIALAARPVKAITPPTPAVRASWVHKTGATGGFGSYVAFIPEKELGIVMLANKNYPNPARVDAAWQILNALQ
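20 mM phosphate pH 7.0 + 0.01% (detergent screen) or 0.0001% Triton X-100; 5.3 nM AmpC reagent; cpd preinc 15 min RT; nitrocefin (800 uM stock) to start; A480 q20 s × 4 min; Activity was normalised to no-enzyme and no-compound control wells.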
AMA1-RON2 inh: AMA1-RON2 (P. falciparum) interaction inhibition; AlphaScreen AMA1-biotinylated RON2 peptide binding; Potency, µM (top dose mostly 58.2 µM), actives largely listed as inhibitors; 0.2% of 360,000 active; note: nearly all actives have a fitted effect of over 45% in size
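AMA1 (3D7) with his tag at 25 nM final met compounds first, then biotinylated RON2 peptide at 25 nM; detection used donor plus acceptor beads, 10 µg/mL apiece, read by AlphaScreen after 30 min at room temperature.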
AmpC detergent: inhibitors of E. coli AmpC beta-lactamase with detergent. 0.041% of 370,000 active. AmpC hydrolysis of nitrocefin, absorbance 480 nm, 0.01% Triton. Potency, µM (doses to about 114 µM), hits mostly inhibitors; note: nearly all actives have a fitted effect of over 25% in size
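AmpC (5.3 nM in the dispensed reagent) in 20 mM phosphate pH 7.0 with 0.01% (detergent screen) or 0.0001% Triton X-100 was preincubated with compounds for 15 min at room temperature. Nitrocefin was then added from an 800 uM solution, and hydrolysis was followed at 480 nm.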
SARS PLpro yeast: blocks SARS-CoV papain-like protease in a yeast assay | S. cerevisiae expressing SARS-CoV PLpro, growth rescue | Potency, µM (titrated, usually from 32.9 µM), usual class: activators | 0.19% of 330,000 active | AID 485353; calls by dose curve; note: nearly all actives have a fitted effect of over 55% in size
Shiga toxin inh: blocks Shiga toxin action in Vero cells | Vero cells, Shiga toxin protein synthesis inhibition reporter | inhibition, % at 38.7 µM | 9.2% of 290,000 active; in the data active = inhibition mostly above about 28%, no sharp cut-off; inactive = mostly below about 43%
CHX counter: counter-screen hit for Shiga toxin inhibitors, cycloheximide | max response, % | cell reporter, cycloheximide protein synthesis inhibition counterscreen | 12% of 300,000 active; in the data active = max response mostly above about 13%, no sharp cut-off; inactive = mostly below about 14%; note: read at 38.3 µM for the half of the compounds with a filed dose
Hits are given with their value; [ ] = remark or other dose. The full list was thinned out, with hits kept by preference. Unless noted, calls come from the whole dose curve; as a rule, active = well fitted curve in the direction sought with a large enough effect; inconclusive = small, poorly fitted or top-dose-only effect, or another doubt; inactive = no such curve, though single readings can be large; an effect the other way counts as inactive or inconclusive.

`CC(Oc1ccc(F)cc1)C(=O)Nc1ccc(N2CCOCC2)cc1N1CCOCC1` (stereo not given) gave AmpC no deterg inactive, AMA1-RON2 inh inactive, AmpC detergent inconclusive and SARS PLpro yeast inactive.
For Cc1ccc(Nc2nc(-c3ccccc3)cs2)nc1 the results were AmpC no deterg inactive, AMA1-RON2 inh inactive, AmpC detergent inactive, SARS PLpro yeast inactive, Shiga toxin inh inactive and CHX counter 27.
`CCOC(=O)CNC(=O)CNC(=O)c1ccc(OC(C)C)cc1` gave AmpC no deterg inactive, AMA1-RON2 inh inactive, AmpC detergent inactive, SARS PLpro yeast inactive, Shiga toxin inh inactive and CHX counter 24.4.
`O=C(/C=C/Nc1ccc(F)cc1)c1ccco1` gave AmpC no deterg inactive, AMA1-RON2 inh inactive, AmpC detergent inactive, SARS PLpro yeast inactive, Shiga toxin inh 67 and CHX counter 35.
CC1(C)Cc2c(c(N3CCOCC3)nc3snc(Br)c23)CO1 was read as AmpC no deterg inactive, AMA1-RON2 inh inactive, AmpC detergent inconclusive, SARS PLpro yeast inactive, Shiga toxin inh inactive and CHX counter inactive.
`COc1cccc(NC(=O)Nc2cccc(C(=O)O)c2)c1` gave AmpC no deterg inactive, AMA1-RON2 inh inactive, AmpC detergent inactive, SARS PLpro yeast inactive, Shiga toxin inh 47.1 and CHX counter 25.9.
For O=C(O)c1ccc(CSc2nc3ccccc3c(=O)n2-c2ccccc2)cc1 the results were AmpC no deterg inactive, AMA1-RON2 inh inactive, AmpC detergent inactive, SARS PLpro yeast inactive, Shiga toxin inh inactive and CHX counter inactive.
CC(=O)Nc1ccc(NC(=O)CCCc2ccccc2)cc1 was read as AmpC no deterg inactive, AMA1-RON2 inh inactive, AmpC detergent inactive, SARS PLpro yeast inactive, Shiga toxin inh inactive and CHX counter 30.8.
COc1ccc(NC(=O)c2csc(C)c2)cc1OC was read as AmpC no deterg inactive, AMA1-RON2 inh inactive, AmpC detergent inactive, SARS PLpro yeast inactive, Shiga toxin inh 30.4 and CHX counter 25.3.
O=C1c2ccccc2-c2cccc(NS(=O)(=O)c3ccc(C(F)(F)F)cc3)c21 was read as AmpC no deterg 5.6µM, AMA1-RON2 inh inactive, AmpC detergent inactive, SARS PLpro yeast inactive, Shiga toxin inh inactive and CHX counter inactive.
Screening O=C1NC(=O)C2C3c4ccccc4C(c4ccccc43)C12 (stereo not given) returned AmpC no deterg inactive, AMA1-RON2 inh inactive, AmpC detergent inactive, SARS PLpro yeast inactive, Shiga toxin inh inactive and CHX counter inactive.
For O=C(Nc1ccc2c(c1)OCCO2)C1CCCN1S(=O)(=O)c1ccc(Cl)cc1 (stereo not given) the results were AmpC no deterg inactive, AMA1-RON2 inh inactive, AmpC detergent inconclusive, SARS PLpro yeast inactive, Shiga toxin inh inactive and CHX counter inactive.
COc1ccc([C@@H]2[C@@H]3C(=O)N(C(C)(C)C)C(=O)[C@@H]3[C@]3(C)C(=O)N(c4ccc(C(F)(F)F)cc4)C(=O)N23)cc1 was read as AmpC no deterg inactive, AMA1-RON2 inh inactive, AmpC detergent inconclusive, SARS PLpro yeast inactive, Shiga toxin inh 24 and CHX counter 21.
`CCOC(=O)c1ccc(Nc2ncnc3ccc(C)cc23)cc1` gave AmpC no deterg inactive, AMA1-RON2 inh inactive, AmpC detergent inconclusive, SARS PLpro yeast inactive, Shiga toxin inh inactive and CHX counter inactive.
For O=C(NNC(=S)Nc1ccccc1Cl)c1ccccc1 the results were AmpC no deterg inactive, AMA1-RON2 inh inactive, AmpC detergent inconclusive, SARS PLpro yeast inactive, Shiga toxin inh 78 and CHX counter 43.
For Cc1cc(Cl)ccc1NC(=S)NC1CCCC1 the results were AmpC no deterg inactive, AMA1-RON2 inh inactive, AmpC detergent inactive, SARS PLpro yeast inactive, Shiga toxin inh 32 and CHX counter 12.
Screening Nc1nc(N2C(=O)C3CC=CCC3C2=O)nn1-c1ccccc1 (stereo not given) returned AmpC no deterg inactive, AMA1-RON2 inh inactive, AmpC detergent inconclusive, SARS PLpro yeast inactive, Shiga toxin inh inactive and CHX counter inactive.
CCOc1ccc(NC(=S)NC(=O)/C=C/c2ccco2)cc1 was read as AmpC no deterg inactive, AMA1-RON2 inh inactive, AmpC detergent inactive, SARS PLpro yeast inactive and CHX counter 13.
Screening Cc1onc(-c2ccccc2)c1C(=O)NCCc1ccc(Cl)cc1 returned AmpC no deterg inactive, AMA1-RON2 inh inactive, AmpC detergent inactive, SARS PLpro yeast inactive, Shiga toxin inh inactive and CHX counter inactive.
Screening O=C(O)C1CCN(C(=O)c2ccccc2Cl)CC1 returned AmpC no deterg inactive, AMA1-RON2 inh inactive, AmpC detergent inactive, SARS PLpro yeast inactive, Shiga toxin inh inactive and CHX counter inactive.
Screening CC1=C(C)CC(C(=O)Nc2ccc3c(c2)OCO3)C(C(=O)O)C1 (stereo not given) returned AmpC no deterg inactive[2.29 µM], AMA1-RON2 inh inactive, AmpC detergent inactive, SARS PLpro yeast inactive, Shiga toxin inh 40.7 and CHX counter 28.5.
`COc1ccc(-c2cc(=O)c3cc(F)ccc3[nH]2)cc1` gave AmpC no deterg inactive, AMA1-RON2 inh inactive, AmpC detergent inconclusive, SARS PLpro yeast inactive, Shiga toxin inh inactive and CHX counter inactive.
`O=[N+]([O-])c1cccc(-c2nnc(-c3ccc4c(c3)OCO4)o2)c1` gave AmpC no deterg inactive, AMA1-RON2 inh inactive, AmpC detergent inactive, SARS PLpro yeast inactive, Shiga toxin inh 111 and CHX counter 65.
`COC(=O)c1ccc(N2CCC(C)CC2)c(N)c1` gave AmpC no deterg inactive, AMA1-RON2 inh inactive, AmpC detergent inconclusive, SARS PLpro yeast inactive, Shiga toxin inh inactive and CHX counter 38.2.
Cc1ccc(-c2cc(C(=O)N3CCN(c4ccccc4O)CC3)c3ccccc3n2)o1 was read as AmpC no deterg inactive, AMA1-RON2 inh inactive, AmpC detergent inactive, SARS PLpro yeast inactive, Shiga toxin inh 66 and CHX counter 35.
For CCOC(=O)Cc1csc(NC(=O)COc2ccccc2OC)n1 the results were AmpC no deterg inactive, AMA1-RON2 inh inactive, AmpC detergent inactive, SARS PLpro yeast inactive, Shiga toxin inh inactive and CHX counter inactive.
For Cc1nc(-c2cnn(-c3ccccc3)c2)c2cc(C)oc2n1 the results were AmpC no deterg inactive, AMA1-RON2 inh inactive, AmpC detergent inactive, SARS PLpro yeast inactive, Shiga toxin inh inactive and CHX counter inactive.
For O=C(c1ccccc1NS(=O)(=O)c1ccc([N+](=O)[O-])cc1[N+](=O)[O-])N1O[C@@H]2C=C[C@H]1C2 the results were AmpC no deterg inactive, AMA1-RON2 inh inactive and SARS PLpro yeast inactive.
For N/C(=N\OC(=O)c1ccc(Cl)cc1Cl)c1ccccn1 the results were AmpC no deterg inactive, AMA1-RON2 inh inactive, AmpC detergent inactive, SARS PLpro yeast inactive, Shiga toxin inh inactive and CHX counter inactive.
For COc1ccc(C(=O)Cn2nnc(-c3cccs3)n2)cc1 the results were AmpC no deterg inactive, AMA1-RON2 inh inactive, AmpC detergent inactive, SARS PLpro yeast inactive, Shiga toxin inh 91 and CHX counter 63.
For COc1cccc(NC(=O)Nc2cc(C)ccc2F)c1 the results were AmpC no deterg inactive, AMA1-RON2 inh inactive, AmpC detergent inactive, SARS PLpro yeast inactive, Shiga toxin inh 95.3 and CHX counter 27.3.

Screening results as filed in PubChem BioAssay.
